Screens as filed in PubChem.
Gal4-VP16 FLuc: VP16 counterscreen qHTS for inhibitors of ROR gamma transcriptional activity; actives 3.5% (n = 310,000); Drosophila S2 Gal4-VP16 UAS-luciferase, luminescence, 20 h; Potency, µM (doses to about 53.6 µM), actives largely listed as inhibitors;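 further: Gal4-VP16 expression switched on by copper sulfate through the metallothionein promoter; nearly all actives have a fitted effect of over 50% in size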
MCF10A rereplic: A quantitative high throughput screen for small molecules that induce DNA re-replication in MCF 10a normal breast cells; MCF 10A DNA re-replication, Hoechst nuclear intensity, 48 h; Potency, µM (titrated, usually from 46.1 µM), most hits filed as activators; actives 2.9% (n = 350,000); further: nearly all actives have a fitted effect of over 50% in size
RORg inh: qHTS for inhibitors of ROR gamma transcriptional activity; Nuclear receptor ROR-gamma (Mus musculus), P51450; Drosophila S2 Gal4-RORgamma UAS-luciferase reporter, 20 h; Potency, µM (doses to about 53.6 µM), hits mostly inhibitors; actives 5.4% (n = 310,000); AID 2551, 2010; further: nearly all actives have a fitted effect of over 60% in size
Target sequence (P51450 whole entry, looked up, the tested form may be a part): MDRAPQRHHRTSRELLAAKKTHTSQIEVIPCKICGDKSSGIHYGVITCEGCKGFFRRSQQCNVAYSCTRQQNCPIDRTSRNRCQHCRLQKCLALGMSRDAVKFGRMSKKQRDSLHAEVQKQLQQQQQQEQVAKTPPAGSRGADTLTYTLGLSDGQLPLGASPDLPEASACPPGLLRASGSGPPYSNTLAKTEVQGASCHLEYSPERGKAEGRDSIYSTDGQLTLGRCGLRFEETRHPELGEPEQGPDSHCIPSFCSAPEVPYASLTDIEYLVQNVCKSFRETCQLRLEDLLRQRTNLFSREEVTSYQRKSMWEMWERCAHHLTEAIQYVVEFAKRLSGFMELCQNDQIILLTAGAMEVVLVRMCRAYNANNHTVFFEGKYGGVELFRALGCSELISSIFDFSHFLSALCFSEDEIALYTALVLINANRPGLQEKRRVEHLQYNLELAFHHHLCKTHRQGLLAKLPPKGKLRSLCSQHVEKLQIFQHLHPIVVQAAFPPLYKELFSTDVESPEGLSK
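A Gal4/UAS one-hybrid system in insect cells: metallothionein-promoter Gal4–ROR gamma fusion plus Photinus luciferase reporter. Copper sulfate 700 uM final, 20 hr ambient incubation, luminescent detection after 10 min with reagent.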
SW480 rereplic: A quantitative high throughput screen for small molecules that induce DNA re-replication in SW480 colon adenocarcinoma cells; SW480 DNA re-replication, Hoechst DNA content imaging, 48 h; Potency, µM (top dose mostly 46.1 µM), most hits filed as activators; actives 1.8% (n = 340,000); AID 624297, 2012; further: nearly all actives have a fitted effect of over 55% in size
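Treated cells incubate 48 hr (37 C, 5% CO2), are stained 40 min with Hoechst, and nuclear fluorescence is enumerated; a rise in nuclei with high DNA signal marks re-replication.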
ELG1 repair inh: qHTS screen for small molecules that inhibit ELG1-dependent DNA repair in human embryonic kidney (HEK293T) cells expressing luciferase-tagged ELG1. HEK293T ELG1-luciferase reporter, luminescence, 16 h; DNA damage induced by 5-fluorouridine. Potency, µM (titrated, usually from 46.1 µM), usual class: inhibitors. actives 2.3% (n = 330,000). AID 504467, 2011; further: nearly all actives have a fitted effect of over 55% in size
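Quantitative HTS, concentration-response format. 2,000 cells/well co-treated with 5-fluorouridine and compound, 16 hr in 5% CO2 at 37 °C; ONE-Glo luminescence read after 30 min.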
Numbers stand for hits; 0 = inactive; ? = inconclusive; - = no result given; [ ] = dose if it differs, or a comment. Rows were chosen to be rich in hits. Some 10% of all compounds tested hit in one or more screens of this group. The call rests on the fitted dose curve; in most records, active means well fitted curve in the direction sought with a large enough effect; inconclusive means small, poorly fitted or top-dose-only effect, or another doubt; inactive means no such curve, though single readings can be large; an effect the other way counts as inactive or inconclusive.

SMILES | Gal4-VP16 FLuc | MCF10A rereplic | RORg inh | SW480 rereplic | ELG1 repair inh
COc1ccc(Cn2c(N)c(C#N)c3nc4ccccc4nc32)cc1 | ? | 7.3µM | 0 | 9.2µM | 0
CCc1cccc(NS(=O)(=O)c2ccc3c(c2)oc(=O)n3C)c1 | 0 | 0 | 0 | 0 | 0
O=C(N/N=C/c1ccncc1)c1sc2ccccc2c1Cl | ? | 0 | ? | 0 | 0
Cc1cc(O)cc(O)c1C=NCc1ccco1 | 5.6µM | ? | ? | 0 | ?
Cc1c(C)c2cc(Cl)c(O)c(CN3CCCCC3)c2oc1=O | 0 | 0 | 0 | 0 | ?
CCCOc1cccc(C2C(C(=O)c3cc4ccccc4o3)=C(O)C(=O)N2c2cc(C)on2)c1 (stereo unspecified) | ? | 5.8µM | ? | 0 | 0
CCC(C)[C@H]1CNC(=S)N1CCc1cccc2ccccc12 (stereo partly specified) | 4.5µM | 0 | 2.5µM | 0 | 0
Cc1c(C(=O)NCc2cccnc2)oc2ccc(S(=O)(=O)N3CCCCC3)cc12 | 0 | 0 | ? | 0 | 5.8µM
COCCSc1ccccc1C(=O)N1CCCC(C)C1 (stereo unspecified) | 0 | 0 | 0 | 0 | 0
O=C(c1ccccc1)N1N=C(c2ccccc2)CC1c1ccccc1 (stereo unspecified) | 0 | 0 | 0 | ? | 0
N=c1c2c(n(Cc3ccc(Br)cc3)c3c1CCC3)CCCC2 | ? | ? | ? | 0 | 0
CCOC(=O)c1[nH]c2cc(OC)c(OC)cc2c1NC(=O)C(C)N1CCN(Cc2ccccc2)CC1 (stereo unspecified) | 0 | ? | 0 | ? | 9.2µM
CCC(=O)NC(=S)Nc1ccc(-c2nc3ccccc3s2)cc1 | ? | 0 | 1.58µM | 0 | ?
COc1ccccc1N=c1scc(-c2ccc3c(c2)NC(=O)CO3)n1CC1CCCO1 (stereo unspecified) | 0 | ? | 0 | 0 | 16µM
Cn1c(CCC(N)=O)nnc1SCC(=O)Nc1cc(S(=O)(=O)N2CCCC2)ccc1Cl | - | 0 | - | 0 | 0
CNC(=S)N/N=C/c1cn(CCOc2cccc(OC)c2)c2ccccc12 | 5µM | 0 | 1µM | 0 | 0
CCN(CC)S(=O)(=O)c1ccc(N2CCCCC2)c(NC(=O)C2=COCCO2)c1 | - | ? | - | 0 | ?
O=c1c2ccccc2cnn1Cc1ccc(Cl)c(Cl)c1 | 0 | 0 | 0 | 0 | 0
O=c1c2c(-c3cccs3)csc2ncn1-c1ccc(Br)cc1 | 0 | 0 | 0 | 0 | ?
Cc1ccc(/C=N/NC(=O)c2ccco2)s1 | 0 | 0 | ? | 0 | ?
CCOC(=O)C1CCCN(C(=O)c2cc(S(=O)(=O)N(C)C)ccc2N2CCCC2)C1 (stereo unspecified) | - | 0 | - | ? | 0
Clc1ccc(COn2nnc3ccccc32)c(Cl)c1 | 0 | 23µM | 0 | 0 | -
Cc1cnc(CNc2ncncc2-c2ccc(N(C)C)cc2)cn1 | 0 | - | 0 | - | -
CCOc1ccc(CN2CCC(Cc3ccccc3)CC2)cc1 | 0 | 0 | 0 | 0 | 0
N#Cc1c(-c2ccc3c(c2)OCO3)csc1N | 0 | 0 | 0 | 0 | 0
SMILES | Gal4-VP16 FLuc | MCF10A rereplic | RORg inh | SW480 rereplic | ELG1 repair inh
Cc1ccc2cc(C#N)c(NCc3ccccc3)nc2c1 | 0 | 9.2µM | 0 | ? | 0
CCc1ccc2oc(C(=O)NCC(c3ccc(OC)cc3)N3CCCCC3)c(C)c2c1 (stereo unspecified) | 0 | 0 | 0 | 0 | 0
CCO[C@H]1OC(C(=O)N2CCN(Cc3ccc4c(c3)OCO4)CC2)=C[C@@H](c2csc3ccccc23)[C@@H]1CCCO | 0 | 0 | 0 | 0 | ?
Cc1cc(C(=O)Cn2ncc(Cl)c(Cl)c2=O)c(C)n1CC(F)(F)F | ? | 2.6µM | ? | 5.8µM | ?
COc1cccc(Oc2nc(-c3ccncc3)nc3ccccc23)c1 | 0 | 18.4µM | 0 | 0[9.22 µM] | 0
CCOc1ccc(S(=O)(=O)NCCCn2ccnc2)cc1 | - | 23µM | - | 0 | 0
O=C(C1=C[C@H](C2CCCCC2)C[C@H](OCCCCO)O1)N1CCN(Cc2ccc3c(c2)OCO3)CC1 | 0 | 0 | ? | 0 | ?
CC(C)(C)c1ccc(C(=O)COC(=O)CN2C(=O)NC3(CCCC3)C2=O)cc1 | 0 | 0 | ? | 0 | 0
COc1cc(C(=O)Nc2cc(-c3ccccc3)[nH]n2)cc(OC)c1OC | 0 | 0 | 0 | 0 | ?
COc1ccc(-c2nc(CS(=O)CC(=O)NCc3ccc4c(c3)OCO4)c(C)o2)cc1 (stereo unspecified) | 0 | 0 | 11µM | 0 | ?
O=C(CN1CCN(c2ccc(O)cc2)CC1)Nc1cc(S(=O)(=O)N2CCCCC2)ccc1Cl | 0 | 0 | 0 | 0 | 16µM
Cc1sc2nc(CN(C(=O)NC3CCCCC3)C3CCCCC3)[nH]c(=O)c2c1C | ? | 0 | 0 | 0 | ?
O=C(COc1ccccc1Cc1ccccc1)Nc1cccc(S(=O)(=O)N2CCOCC2)c1 | - | 0 | - | 0 | ?
CN(C)CCC(=O)c1ccc2c(c1)OCO2 | 6.3µM | 7.3µM | 2.2µM | ? | 0
Cc1cc(SC#N)cc(C)c1NC(=O)CCl | 5µM | ? | 3.5µM | - | 0
C/C(CC(=O)Nc1cccc(Cl)c1Cl)=N\NC(=O)c1ccccc1N | 0 | ? | 13µM | 0 | 0
COC(=O)c1oc2ccc(OC)cc2c1N | 0 | 0 | 0 | 0 | ?
COc1ccc(-c2cc(C(=O)Nc3ccc(O)cc3)c3ccccc3n2)cc1OC | 0 | 0 | 0 | 0 | ?
COC(=O)c1ccccc1NC(=O)Cn1c(-c2nonc2N)nc2ccccc21 | 0 | 0.16µM | 0 | 0.32µM | 0
CCCc1nnc(NC(=S)Nc2ccccc2)s1 | 0.63µM | 0 | 0.63µM | 0 | ?
Cn1nnnc1SCC1=C(C(=O)O)N2C(=O)C(NC(=O)Cn3nc(C(F)F)cc3C3CC3)C2SC1 (stereo unspecified) | 0 | 0.581µM | 0 | 0 | 0
O=C1O/C(=C/c2ccccc2)c2ccccc21 | 0 | 0 | 0 | 0 | 0
COc1ccccc1CN(C)C(=O)CN1CCN(CC(=O)Nc2ccccc2Cl)CC1 | - | 0 | - | 0 | ?
CN(C)S(=O)(=O)c1ccc(C(=O)NCCOc2ccccc2)cc1 | ? | 0 | 0 | 0 | ?
O=C(NCCO)c1cccc(Nc2nc(-c3ccccc3)c3cc(Cl)ccc3n2)c1 | 0 | ? | 0 | 16µM | ?
CCOC(=O)c1cc2c(C)n(-c3ccc(C)cc3)c(C)c2ccc1=O | 10µM | 0 | 0 | ? | ?
CCOC(=O)c1c(C)[nH]c(C(=O)N(C)Cc2cccc(OC)c2OC)c1C | 0 | 0 | 0 | 0 | 16.4µM
Cc1ccc(NS(=O)(=O)c2cc(C(=O)N(C)C)ccc2C)cc1C | 0 | 0 | 0 | 0 | 0
